Bioassay records deposited in PubChem by several laboratories.
AHR act: AHR activators, primary screen, cell-based, luminescence, luciferase reporter, human. actives 2.5% (n = 320,000). Aryl hydrocarbon receptor (Homo sapiens), P35869. activation, % at 5 µM. AHR-responsive luciferase reporter cells; in the data active = activation above about 47%
Target sequence (P35869 whole entry, looked up): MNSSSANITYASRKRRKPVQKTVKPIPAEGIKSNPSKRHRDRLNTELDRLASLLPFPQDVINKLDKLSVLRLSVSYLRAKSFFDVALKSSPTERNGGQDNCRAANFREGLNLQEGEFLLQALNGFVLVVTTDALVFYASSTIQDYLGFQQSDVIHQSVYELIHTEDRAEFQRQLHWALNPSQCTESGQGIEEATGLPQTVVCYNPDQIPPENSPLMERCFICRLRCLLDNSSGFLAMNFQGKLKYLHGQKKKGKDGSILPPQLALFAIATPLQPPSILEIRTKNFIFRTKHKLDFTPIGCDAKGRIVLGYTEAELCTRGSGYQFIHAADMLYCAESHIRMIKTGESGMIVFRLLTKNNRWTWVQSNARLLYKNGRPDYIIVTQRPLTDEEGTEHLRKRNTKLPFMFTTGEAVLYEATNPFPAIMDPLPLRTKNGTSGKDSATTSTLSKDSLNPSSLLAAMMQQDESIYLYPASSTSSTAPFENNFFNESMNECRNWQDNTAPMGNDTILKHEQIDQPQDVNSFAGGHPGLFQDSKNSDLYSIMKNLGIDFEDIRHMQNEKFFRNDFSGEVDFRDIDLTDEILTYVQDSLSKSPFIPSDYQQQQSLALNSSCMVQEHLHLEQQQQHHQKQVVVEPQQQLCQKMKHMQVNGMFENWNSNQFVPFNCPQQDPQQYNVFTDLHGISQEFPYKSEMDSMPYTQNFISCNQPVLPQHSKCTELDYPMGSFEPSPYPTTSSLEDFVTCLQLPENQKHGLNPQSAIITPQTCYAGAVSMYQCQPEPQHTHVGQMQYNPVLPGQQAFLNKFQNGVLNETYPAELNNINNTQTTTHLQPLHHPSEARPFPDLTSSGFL
HSF1 activator: HSF-1 activators, primary screen, NIH3T3-HGL cells, MG132 stress, luminescence, single point; NIH3T3-HGL HSF-1 luciferase reporter, 8 h; 100% = twice DMSO control signal; activation, % at 9 µM; actives 1.7% (n = 300,000);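 active = mean replicate activation of at least 50% with a set share of replicates each reaching 50%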
HSF1 inh: HSF1 inhibitors in luciferase reporter cells, primary screen, cell-based, NIH3T3, luminescence | NIH3T3-HGL HSE-luciferase, MG132-induced, luminescence 8 h; stronger effect = lower value | activity change, negative = inhibition, % at 7.5 µM (by protocol) | actives 0.77% (n = 300,000) | AID 2098, 2009;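 active = more than half of replicate wells show activity change below -50%, luminescence cut by over half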;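 also: luciferase reports HSF-1 transcriptional activity via heat shock element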
GAA850 FXN act: FXN promoter activators, primary screen, cell-based, luciferase luminescence, HEK293 lucGAA850 | actives 0.56% (n = 360,000) | activation, % at 6 µM | HEK293 lucGAA850 FXN promoter luciferase reporter, 24 h; percent of 10 µM SAHA response | AID 540364, 2011;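 active = activation above the average of all compounds screened plus 3 SD, cutoff fixed separately per campaign, cut at about 7.5% in these data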
NR0B1 inh: DAX1 (NR0B1) inhibitors, primary screen, cell-based, HEK293, Gal4-DAX1, luciferase luminescence. AID 504766, 2011. actives 0.99% (n = 340,000). HEK293 Gal4-DAX1 luciferase reporter. Nuclear receptor subfamily 0 group B member 1 (Homo sapiens), P51843. inhibition, % at 6.75 µM;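 active = inhibition above the mean over all tested compounds plus 3 SD, cut at about 4.2% in these data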;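 also: inhibition shows as a rise in luminescence from relieved DAX1 repression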
A number is an active result; n = inactive; u = inconclusive; x = no result shown. Most compounds without a hit are left out; they make up all but 5.4% or so of the library.

SMILES	AHR act	HSF1 activator	HSF1 inh	GAA850 FXN act	NR0B1 inh
COc1ccc(C)cc1NC(=O)NC1CC(=O)N(c2ccc3c(c2)OCCO3)C1 (centres undefined)	x	x	x	n	n
CCOC(=O)C1(CCOc2ccccc2)CCN(Cc2ccc(NC(C)=O)cc2)CC1	n	n	n	n	n
Cc1ccc(S(=O)(=O)N2C[C@@H](C)[C@]3(C2)[C@H](O)[C@H](OC(=O)Nc2c(C)noc2C)C[C@H]2C(=O)N(c4ccccc4)C(=O)[C@H]23)cc1	x	x	x	n	n
Cc1ccccc1NC(=O)COC(=O)c1ccc(S(C)(=O)=O)c([N+](=O)[O-])c1	n	n	-93.0	n	n
N/C(=N\O)c1ccc(Oc2ccccc2Cl)c([N+](=O)[O-])c1	n	n	n	n	5.4
Cc1occc1C(=O)Nc1ccc(S(N)(=O)=O)cc1	n	n	n	n	5.6
COc1ccc(C(=O)NC2=NCCS2)cc1	n	n	n	n	n
COc1ccc(Cc2nnc(NC(=O)c3ccc(OC)c(OC)c3)s2)cc1	n	n	n	n	n
Cc1ccc2c(COC(=O)c3n[nH]c4ccccc34)cc(=O)oc2c1	n	75.7	n	n	n
COc1cccc(NC(=O)CCN2C(=O)c3ccccc3Sc3ncccc32)c1	n	n	n	n	n
Cc1cc(C)c(S(=O)(=O)N2CCC(C(=O)NCc3ccco3)CC2)c(C)c1	n	54	n	n	n
COc1cc(C(=O)NCCc2ccc(F)cc2)ccc1OCC(=O)N1CCOCC1	n	54.4	n	n	n
CC(C)CC(NC(=O)c1ccccc1)C(=O)OCC(=O)Nc1ccc(S(N)(=O)=O)cc1 (centres undefined)	n	x	x	n	4.5
Cc1cc(C)cc(-c2nnc(SCC(=O)NCC3CCCO3)o2)c1 (centres undefined)	x	x	x	n	n
Cc1ccsc1C1NC(=O)c2ccccc2N1 (centres undefined)	n	n	n	n	n
Cc1oncc1C(=O)Nc1ccc2ccccc2c1	x	66.4	n	n	n
COc1c2ccoc2c(OC[C@@H](OC(C)=O)C(C)(C)O)c2oc(=O)ccc12	n	x	x	n	n
O=C1/C(=C/c2ccc(Br)cc2)Oc2cc(O)ccc21	n	n	n	n	n
CC(OC(=O)c1ccc2c(c1)OCCO2)C(=O)c1ccccc1 (centres undefined)	n	u	n	n	4.9
Cc1cc(C)nc(/N=C(\NC(=O)C(C)(C)C)Nc2ccc(F)cc2)n1	n	n	n	n	n
COc1ccc(/C=C/C2=CCN(Cc3ccc(OC)cc3)CC2)cc1	n	n	n	n	x
CCOC(=O)c1cnn(-c2ccc(C(F)(F)F)cn2)c1N	n	61	n	n	n
COc1cccc(-c2cc(C(F)(F)F)c3c(N)c(C#N)sc3n2)c1	55	n	n	x	x
Nc1nc(CSC(=S)N2CCOCC2)nc(Nc2ccccc2)n1	n	n	n	n	5.0
Cc1ccc(Nc2cc(C)nc(-c3ccccc3)n2)cc1	n	52	n	n	n
SMILES	AHR act	HSF1 activator	HSF1 inh	GAA850 FXN act	NR0B1 inh
Cc1ccc(C2=NN(S(C)(=O)=O)C(c3ccc4c(c3)OCO4)C2)cc1 (centres undefined)	n	80	n	n	n
CCCc1cc(=O)oc2c(C)c(OC(C)C(=O)NCCN3CCOCC3)ccc12 (centres undefined)	n	n	n	n	n
Cc1ccc(N=Nc2c(N)nn3c(N)c(C#N)c(C)nc23)cc1	75	n	n	n	n
CCCCN(C=O)c1c(CC)nc2ccc(C(=O)NCCOc3ccc(OC)cc3)cn12	x	x	x	n	x
COc1cccc(Nc2nnc(SCC(=O)Nc3sccc3C(N)=O)s2)c1	n	n	n	n	n
O=C(Nc1ccccc1)c1cc2ccc3ccccc3c2s1	68.6	u	n	n	4.4
O=C1S/C(=C/c2ccc(N3CCOCC3)o2)C(=O)N1Cc1c(F)cccc1Cl	n	102	n	n	n
COc1ccc(-c2nn(-c3ccccc3)cc2C(N)=O)cc1OC	75.0	n	n	n	n
CN(C)CCNC(=O)c1cc2sc3ccccc3c2s1	n	n	n	n	n
CN(CC(=O)Nc1ccc(F)cc1)C(=O)COC(=O)c1ccc(-c2ccccc2)cc1	n	n	n	n	n
Clc1ccc(OCCSc2ncccn2)c(Br)c1	n	u	n	n	4.4
O=C(c1ccc(Cl)c(Cl)c1)c1cnc(Nc2ccccc2)s1	n	n	n	n	n
CC1CC1C(=O)N(C)CC(=O)Nc1ccccc1Br (centres undefined)	n	x	x	n	n
CCCCn1c(NC(=O)c2ccccc2)nc2ccccc21	73	n	n	n	n
COc1ccc(C(CNC(=O)c2ccc(OCc3csc(C)n3)cc2)N2CCCC2)cc1 (centres undefined)	x	x	x	n	n
CCN(CC(=O)Nc1cc(Cl)ccc1C)C(=O)c1oc2ccc(OC)cc2c1C	n	n	n	n	n
Cc1c(-c2nc3ccccc3[nH]2)cnn1C	n	x	x	n	n
COC(=O)[C@@H](NCc1ccc(OC)c(B(O)O)c1)C(C)C	x	x	x	n	n
C=CCn1c(C)cc(C(=O)COC(=O)CNC(=O)c2ccccc2)c1C	n	n	-82	n	n
CC1=NN(c2ccccc2)C(=O)/C1=C\c1cn(C)c2ccccc12	n	n	n	n	n
CCOc1ccc2c(ccc(/C=C/c3cc(C)c4cccnc4c3O)[n+]2C)c1	x	x	x	n	n
O=C(Nc1ccccc1)N1CCC(C(=O)N2CCCC(C(F)(F)F)C2)CC1 (centres undefined)	n	n	n	n	n
CC(=O)NC(c1ccc(C(C)C)cc1)c1ccc2cccnc2c1O (centres undefined)	n	n	-51.6	n	n
Cc1[nH]n(-c2cccc(Cl)c2)c(=O)c1C=NCC(C)C	n	n	n	n	4.3
CC(C)(C)C1CCC(=NNc2ccc(S(N)(=O)=O)cc2[N+](=O)[O-])CC1 (centres undefined)	n	n	n	n	n
